# Unmarked numbers belong to inactive results.
# How the values were obtained:
# Experiment in all cases: log2 ratio of Biotin-Ahx-Ub-VS probe labelling (fragment/DMSO); higher = less target engagement (more negative = stronger competition), active = hit call of the paper (q ≤ 0.05, log2 ratio ≤ -1)
# Details in all cases: compound concentration: 200 uM; treatment time: 3 h
# [1] = target: T1, OTUD6B (UniProt Q8N6M0)
# T1 sequence (whole entry): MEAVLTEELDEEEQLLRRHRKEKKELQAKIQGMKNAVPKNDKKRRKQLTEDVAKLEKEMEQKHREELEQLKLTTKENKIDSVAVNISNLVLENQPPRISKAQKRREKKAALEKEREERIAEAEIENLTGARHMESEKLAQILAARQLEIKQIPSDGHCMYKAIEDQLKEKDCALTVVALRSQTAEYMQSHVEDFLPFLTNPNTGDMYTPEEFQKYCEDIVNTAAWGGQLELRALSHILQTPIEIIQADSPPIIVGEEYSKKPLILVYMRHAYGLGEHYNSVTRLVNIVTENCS
# How it was run: (§1)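 HEK293T lysate (495 µg per sample, in Tris/CHAPS/IGEPAL buffer with protease inhibitors) was exposed in triplicate for 3 h to fragment at 200 µM or to vehicle, then to Biotin-Ahx-Ub-VS at 0.5 µM final for 1 h. Labelled DUBs were enriched on NeutrAvidin, digested with LysC and trypsin, and analysed by diaPASEF LC-MS/MS. Spectronaut label-free quantities were normalised to the global median, and values are average log2 ratios of fragment over vehicle from an unpaired t-test. Only proteins with ≥2 unique peptides were used.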
# [2] = target: T2, OTUD7B (UniProt Q6GQQ9)
# T2 sequence (whole entry): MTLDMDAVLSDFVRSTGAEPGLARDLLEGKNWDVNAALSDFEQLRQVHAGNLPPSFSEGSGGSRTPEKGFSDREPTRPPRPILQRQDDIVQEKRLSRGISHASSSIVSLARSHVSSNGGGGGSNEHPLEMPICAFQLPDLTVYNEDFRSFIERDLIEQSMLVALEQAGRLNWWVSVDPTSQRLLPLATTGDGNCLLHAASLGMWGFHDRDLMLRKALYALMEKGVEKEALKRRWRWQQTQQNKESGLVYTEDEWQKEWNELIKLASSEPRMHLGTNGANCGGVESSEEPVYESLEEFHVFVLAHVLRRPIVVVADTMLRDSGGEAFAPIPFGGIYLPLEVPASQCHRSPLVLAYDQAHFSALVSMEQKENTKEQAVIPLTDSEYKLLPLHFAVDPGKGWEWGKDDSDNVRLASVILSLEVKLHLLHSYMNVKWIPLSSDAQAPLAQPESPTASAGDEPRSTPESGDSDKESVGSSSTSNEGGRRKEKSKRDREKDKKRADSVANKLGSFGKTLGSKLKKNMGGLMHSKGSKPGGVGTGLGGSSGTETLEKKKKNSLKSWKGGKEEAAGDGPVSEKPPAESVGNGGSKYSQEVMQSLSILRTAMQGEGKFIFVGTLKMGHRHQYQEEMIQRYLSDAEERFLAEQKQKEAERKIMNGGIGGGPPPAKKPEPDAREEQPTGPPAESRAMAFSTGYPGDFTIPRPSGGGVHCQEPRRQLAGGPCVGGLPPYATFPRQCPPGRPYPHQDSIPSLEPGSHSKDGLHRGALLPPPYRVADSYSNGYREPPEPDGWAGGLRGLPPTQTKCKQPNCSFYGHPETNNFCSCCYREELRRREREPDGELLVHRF
# How it was run: as §1
# [3] = target: PRPF8 (UniProt Q6P2Q9)
# How it was run: as §1
# [4] = target: T3, PSMD7 (UniProt P51665)
# T3 sequence (whole entry): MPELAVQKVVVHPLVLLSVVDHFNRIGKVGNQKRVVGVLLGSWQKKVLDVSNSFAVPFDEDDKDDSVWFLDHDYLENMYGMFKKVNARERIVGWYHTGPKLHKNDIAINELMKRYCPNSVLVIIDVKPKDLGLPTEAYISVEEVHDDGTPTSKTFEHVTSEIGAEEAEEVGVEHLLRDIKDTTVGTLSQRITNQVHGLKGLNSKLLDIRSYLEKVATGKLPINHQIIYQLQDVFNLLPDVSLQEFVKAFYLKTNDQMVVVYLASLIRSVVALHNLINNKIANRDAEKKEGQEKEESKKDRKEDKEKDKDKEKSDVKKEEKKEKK
# How it was run: as §1
# [5] = target: UCHL1 (UniProt P09936)
# How it was run: as §1
# [6] = target: T4, UCHL3 (UniProt P15374)
# T4 sequence (whole entry): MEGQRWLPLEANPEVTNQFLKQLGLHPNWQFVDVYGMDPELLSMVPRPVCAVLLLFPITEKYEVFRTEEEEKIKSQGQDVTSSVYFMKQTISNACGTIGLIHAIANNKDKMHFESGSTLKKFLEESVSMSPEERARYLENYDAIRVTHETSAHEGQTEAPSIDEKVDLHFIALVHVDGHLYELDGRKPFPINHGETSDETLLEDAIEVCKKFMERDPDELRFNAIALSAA
# How it was run: as §1
# [7] = target: T5, UCHL5 (UniProt Q9Y5K5)
# T5 sequence (whole entry): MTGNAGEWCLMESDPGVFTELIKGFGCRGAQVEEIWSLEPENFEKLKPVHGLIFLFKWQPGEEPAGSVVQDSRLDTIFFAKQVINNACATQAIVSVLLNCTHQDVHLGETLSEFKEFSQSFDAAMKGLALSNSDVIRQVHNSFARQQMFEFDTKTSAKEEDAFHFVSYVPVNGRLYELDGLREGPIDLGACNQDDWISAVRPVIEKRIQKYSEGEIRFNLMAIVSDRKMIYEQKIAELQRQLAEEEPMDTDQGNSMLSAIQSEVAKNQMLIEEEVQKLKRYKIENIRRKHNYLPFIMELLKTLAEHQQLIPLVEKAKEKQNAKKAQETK
# How it was run: as §1
# [8] = target: USP10 (UniProt Q14694)
# How it was run: as §1
# [9] = target: T6, USP15 (UniProt Q9Y4E8)
# T6 sequence (whole entry): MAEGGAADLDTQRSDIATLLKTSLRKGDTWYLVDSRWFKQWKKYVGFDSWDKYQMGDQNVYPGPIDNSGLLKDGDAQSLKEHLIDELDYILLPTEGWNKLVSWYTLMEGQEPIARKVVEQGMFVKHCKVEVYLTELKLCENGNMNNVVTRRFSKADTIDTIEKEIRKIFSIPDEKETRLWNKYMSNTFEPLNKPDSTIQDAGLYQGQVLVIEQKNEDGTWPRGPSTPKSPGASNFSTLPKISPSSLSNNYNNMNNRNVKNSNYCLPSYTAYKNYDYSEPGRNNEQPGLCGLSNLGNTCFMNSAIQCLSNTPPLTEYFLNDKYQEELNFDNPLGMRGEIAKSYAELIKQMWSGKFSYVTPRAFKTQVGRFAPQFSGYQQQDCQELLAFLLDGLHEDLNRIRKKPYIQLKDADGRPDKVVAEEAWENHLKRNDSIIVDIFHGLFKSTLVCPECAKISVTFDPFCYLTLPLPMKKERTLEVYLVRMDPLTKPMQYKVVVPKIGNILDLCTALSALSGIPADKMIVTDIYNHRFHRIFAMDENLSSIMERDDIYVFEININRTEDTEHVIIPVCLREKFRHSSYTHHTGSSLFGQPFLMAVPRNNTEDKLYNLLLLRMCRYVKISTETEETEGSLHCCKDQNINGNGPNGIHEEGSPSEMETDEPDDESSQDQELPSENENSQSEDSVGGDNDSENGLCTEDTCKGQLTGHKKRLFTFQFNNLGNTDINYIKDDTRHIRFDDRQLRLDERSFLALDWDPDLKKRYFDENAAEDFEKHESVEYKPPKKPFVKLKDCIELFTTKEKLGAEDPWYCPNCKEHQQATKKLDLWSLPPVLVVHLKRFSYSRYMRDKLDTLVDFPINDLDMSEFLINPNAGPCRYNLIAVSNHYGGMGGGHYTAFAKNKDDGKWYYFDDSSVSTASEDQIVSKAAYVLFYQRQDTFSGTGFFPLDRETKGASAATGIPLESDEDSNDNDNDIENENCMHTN
# How it was run: as §1
# [10] = target: USP16 (UniProt Q9Y5T5)
# How it was run: as §1
# Sequence of USP10 (Q14694 whole entry): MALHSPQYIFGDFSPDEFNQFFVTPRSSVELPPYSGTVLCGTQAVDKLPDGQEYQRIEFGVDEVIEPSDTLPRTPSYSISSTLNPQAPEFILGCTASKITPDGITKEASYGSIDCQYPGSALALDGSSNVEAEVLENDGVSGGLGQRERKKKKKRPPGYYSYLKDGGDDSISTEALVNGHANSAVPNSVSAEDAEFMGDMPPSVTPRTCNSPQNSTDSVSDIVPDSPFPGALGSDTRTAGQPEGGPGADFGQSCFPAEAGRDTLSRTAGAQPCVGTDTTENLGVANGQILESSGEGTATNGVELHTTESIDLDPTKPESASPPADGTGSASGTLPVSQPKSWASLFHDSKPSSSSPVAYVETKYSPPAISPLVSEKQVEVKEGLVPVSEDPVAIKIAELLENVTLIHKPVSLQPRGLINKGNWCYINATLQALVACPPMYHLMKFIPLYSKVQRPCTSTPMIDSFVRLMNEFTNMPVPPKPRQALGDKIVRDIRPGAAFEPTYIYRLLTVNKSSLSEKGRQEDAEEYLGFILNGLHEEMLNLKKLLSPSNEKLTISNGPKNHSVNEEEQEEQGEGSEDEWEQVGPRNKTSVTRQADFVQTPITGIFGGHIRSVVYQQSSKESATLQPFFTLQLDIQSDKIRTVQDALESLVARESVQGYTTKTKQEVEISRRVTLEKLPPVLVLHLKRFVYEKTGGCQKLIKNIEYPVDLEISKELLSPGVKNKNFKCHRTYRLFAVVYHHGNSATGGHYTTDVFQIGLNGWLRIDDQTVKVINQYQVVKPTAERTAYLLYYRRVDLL
# Sequence of USP16 (Q9Y5T5 whole entry, looked up): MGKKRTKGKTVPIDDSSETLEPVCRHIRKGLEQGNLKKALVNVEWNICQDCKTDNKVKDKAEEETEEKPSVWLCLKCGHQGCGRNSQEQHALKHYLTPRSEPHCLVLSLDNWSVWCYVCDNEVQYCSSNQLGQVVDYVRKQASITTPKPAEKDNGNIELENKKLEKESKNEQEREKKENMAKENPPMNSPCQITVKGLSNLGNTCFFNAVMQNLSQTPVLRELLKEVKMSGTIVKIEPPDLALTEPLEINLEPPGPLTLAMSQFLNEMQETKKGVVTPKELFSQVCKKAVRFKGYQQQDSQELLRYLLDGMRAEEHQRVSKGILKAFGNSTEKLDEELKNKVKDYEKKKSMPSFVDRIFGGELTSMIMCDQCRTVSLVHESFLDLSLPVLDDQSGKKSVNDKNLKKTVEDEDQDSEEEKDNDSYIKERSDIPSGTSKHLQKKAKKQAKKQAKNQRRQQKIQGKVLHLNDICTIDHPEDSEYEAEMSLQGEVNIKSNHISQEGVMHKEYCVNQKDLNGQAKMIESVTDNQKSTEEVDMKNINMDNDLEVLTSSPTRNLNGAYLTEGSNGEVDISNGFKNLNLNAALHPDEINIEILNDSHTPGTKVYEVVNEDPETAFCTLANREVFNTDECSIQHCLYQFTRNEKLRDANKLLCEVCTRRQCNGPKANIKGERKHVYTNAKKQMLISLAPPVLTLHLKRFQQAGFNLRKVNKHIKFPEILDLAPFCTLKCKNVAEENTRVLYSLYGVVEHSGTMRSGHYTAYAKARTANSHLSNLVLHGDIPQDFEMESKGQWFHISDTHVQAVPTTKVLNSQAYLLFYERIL
# Sequence of UCHL1 (P09936 whole entry, looked up): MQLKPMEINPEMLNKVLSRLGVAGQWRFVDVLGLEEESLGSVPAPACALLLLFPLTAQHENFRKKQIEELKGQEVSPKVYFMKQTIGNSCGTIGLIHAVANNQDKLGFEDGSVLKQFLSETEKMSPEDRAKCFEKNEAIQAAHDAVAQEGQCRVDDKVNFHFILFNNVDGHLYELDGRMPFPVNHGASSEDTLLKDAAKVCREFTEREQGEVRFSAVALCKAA
smiles,measurement,setting,value
Cc1ccc(C(=O)NCCNC(=O)CCl)cc1,log2 ratio of Biotin-Ahx-Ub-VS probe labelling,[1],-0.182
same,log2 ratio of Biotin-Ahx-Ub-VS probe labelling,[2],-0.711
same,log2 ratio of Biotin-Ahx-Ub-VS probe labelling,[3],-0.064
same,log2 ratio of Biotin-Ahx-Ub-VS probe labelling,[4],-0.134
same,log2 ratio of Biotin-Ahx-Ub-VS probe labelling,[5],-1.75 (active)
same,log2 ratio of Biotin-Ahx-Ub-VS probe labelling,[6],0.104
same,log2 ratio of Biotin-Ahx-Ub-VS probe labelling,[7],-0.144
same,log2 ratio of Biotin-Ahx-Ub-VS probe labelling,[8],-0.111
same,log2 ratio of Biotin-Ahx-Ub-VS probe labelling,[9],-0.0554
same,log2 ratio of Biotin-Ahx-Ub-VS probe labelling,[10],-0.0901

# — the supplement of paper PMC11732987, “Enantioselective OTUD7B fragment discovery through chemoproteomics screening and high-throughput optimisation” (Communications Chemistry, 2025)
